# From PubChem BioAssay
# Shown are actives, neighbours in structure and some others; about 2.7% of the full set was active somewhere.
# SKN-1 inh: suppressors of acrylamide-induced Pgst-4::GFP reporter in worms, primary screen, SKN-1 inhibitor project, whole organism, uHTS, GFP/RFP fluorescence ratio, strain VP596; AID 624304, 2012; 360,000 compounds, 0.49% hits; inhibition, % at 21.8 µM; C. elegans VP596 Pgst-4::GFP/RFP ratio, 24 h;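 active = interference check ratio from 0.5 to 1.5 plus GFP to RFP signal ratio inhibition reaching or exceeding a fixed threshold, cut at about 30% in these data, passing the limit was not always enough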
# ATG4B inhibitor: ATG4B protease inhibitors, primary screen, biochemical, fluorescence, uHTS; ATG4B cleavage of LC3-PLA2, NBD-HPC fluorescence, 1 h; inhibition, % at 8.33 µM; 340,000 compounds, 0.51% hits; AID 504462, 2011; in the data active = inhibition above about 40%
# CendR NRP1 mod: modulators of CendR peptide binding to NRP-1, primary screen, biochemical, fluorescence polarization, uHTS | inhibition, % at 25 µM | 360,000 compounds, 0.85% hits | FAM-RPARPAR peptide binding to NRP-1 | Neuropilin-1 (Homo sapiens), O14786 | AID 602438, 2012;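 active = inhibition or corrected inhibition above about 18%, plus a signal ratio from 0.5 to 1.5, limit read from the data, passing the limit was not always enough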
# MPTP block: mitochondrial permeability transition pore inhibitors, primary screen, biochemical, isolated mouse mitochondria, absorbance | AID 602449, 2012 | 360,000 compounds, 1.4% hits | inhibition, % at 10 µM | Ca2+ swelling absorbance, 30 min;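 active = inhibition of 50% or more, scaled per plate between neutral and stimulator controls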
# F508del corr: F508del CFTR correction, initial screen, CFBE line, single point; CFBE cells, YFP halide quenching; stimulated with forskolin plus potentiator P3; % fluorescence drop versus neutral controls; activity (quench increase), % at 7.58 µM; 350,000 compounds, 0.36% hits; AID 720511, 2013;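 active = mean added fluorescence quench of at least 8% versus neutral control, with both replicates also reaching 8%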;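 note: cells transiently co-express mutant CFTR-F508del with the halide-sensitive YFP; corrector assay measuring rescue of mutant channel to the surface after 24 h compound exposure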
# MPTP counter: fluorescence retest of MPTP screen hits in isolated mitochondria, single concentration | shares compounds with MPTP block | membrane potential, Rhodamine 123 fluorescence | inhibition, % at 10 µM | 5,000 compounds, 78% hits; in the data active = inhibition above about 22%
# MPTP abs DR: mitochondrial permeability transition pore inhibitors, dose response, biochemical, absorbance, uHTS hits | isolated mitochondria swelling | AID 651561, 2012 | IC50, µM | 780 compounds, 58% hits | shares compounds with MPTP block; in the data active = IC50 below about 20 µM
# MPTP counter DR: fluorescent counter-screen in isolated mitochondria, dose response, counter-screen for MPTP inhibitor project, biochemical, fluorescence, uHTS hits. shares compounds with MPTP block. isolated mitochondria counterscreen, fluorescence read-out. IC50, µM. 780 compounds, 49% hits; in the data active = IC50 below about 80 µM
# A number is an active result; n = inactive; x = no result shown.
SMILES,SKN-1 inh,ATG4B inhibitor,CendR NRP1 mod,MPTP block,F508del corr,MPTP counter,others
O=C(NCc1ccccn1)c1cccc(S(=O)(=O)N2CCCCC2)c1,n,n,n,n,n,x,
COC(=O)c1cccc(NC(=O)/C=C/c2ccc([N+](=O)[O-])cc2)c1,n,n,n,n,n,x,
CN1CCN(C(=O)C[C@@H]2CC[C@@H]3[C@H](COC[C@@H](O)CN3C(=O)C3CCOCC3)O2)CC1,x,x,x,x,n,x,
COc1cccc(-c2ccc3c(c2)[C@H]2[C@H](CCN2C(=O)C2CCOCC2)[C@H](CO)N3)c1,x,x,x,x,n,x,
O=C(NCc1ccccc1)[C@H]1[C@H](CO)[C@H]2Cn3c(cccc3=O)[C@@H]1N2C(=O)c1cnccn1,x,x,x,x,n,x,
Cc1nnc(NC(=O)Nc2cccc(Cl)c2)s1,n,n,n,n,x,x,
O=S(=O)(c1ccc(Cl)c(NC(=S)N/N=C/c2c(F)cccc2F)c1)N1CCOCC1,n,n,n,57.0,x,46.5,
O=C(Nc1ccccc1)Nc1nc(-c2ccc(F)cc2)cs1,n,n,n,91.9,x,86.0,
CSc1ncc(Cl)c(C(=O)Nc2cccc(C)c2)n1,n,n,n,n,x,x,
CCN(C[C@H]1N[C@@](Cc2ccccc2)(C(=O)OC)[C@H]2C(=O)N(Cc3ccccc3)C(=O)[C@@H]12)C(=O)Nc1ccc(C(F)(F)F)cc1,n,n,n,79.5,n,104.7,
CC(C)C#Cc1ccc2c(c1)O[C@H](CN(C)C(=O)Cc1ccccn1)[C@H](C)CN([C@@H](C)CO)S2(=O)=O,x,x,x,x,n,x,
O=C(Nc1cccc(Cl)c1N1CCCCC1)c1ccc2c(c1)OCCO2,n,n,n,n,x,x,
N=c1n(Cc2ccccc2)c2ccccc2n1Cc1ccccc1,n,n,n,n,x,x,
CN(C)CCCNS(=O)(=O)c1cc(Cl)ccc1Cl,n,n,n,n,x,x,
N#C[C@@H]1[C@H](c2ccc(C#Cc3ccccc3F)cc2)[C@H](CO)N1C(=O)C1CCOCC1,x,x,x,x,n,x,
CC(C)Cn1nc(NC(=O)c2cccs2)c2cc3ccccc3nc21,n,n,n,n,n,x,
CC(NC(=S)NC1CCCCC1)c1ccc(C(C)(C)C)cc1 (stereo not given),n,n,n,53.1,n,105.6,
N#CC1=C(N)SC(N)=C(C#N)C1CCc1ccccc1,n,n,n,96,x,67,
C[C@H]1CN([C@@H](C)CO)C(=O)c2c(c3ccccc3n2C)-c2ccccc2CO[C@H]1CN(C)C(=O)Nc1cccc(C(F)(F)F)c1,x,x,x,x,n,x,
COc1ccccc1N=c1scc(-c2ccc3c(c2)NC(=O)CO3)n1CC1CCCO1 (stereo not given),n,n,n,64,x,n,MPTP abs DR=n;MPTP counter DR=41
Cc1cccc(-c2noc(CNC(=O)Nc3ccc(F)cc3)n2)c1,n,n,n,59,x,71,
CC(C)c1nc(SCc2c(F)cccc2Cl)c2c(=O)n(C)c(=O)n(C)c2n1,n,n,n,94.2,x,n,MPTP abs DR=n;MPTP counter DR=n
O=C(CSc1ccc(Cl)cc1)Nc1cccc(-c2nnc(-c3ccco3)o2)c1,n,n,n,70,x,59,
O=S(=O)(c1ccc(NC(=S)NN=Cc2ccccc2O)cc1)N1CCCCC1,n,n,n,98.9,n,81.3,
COc1ccc(-n2nc(C(=O)c3cccs3)cc(-c3nc4ccccc4[nH]3)c2=N)cc1,n,n,n,78.0,x,n,
Cc1ccc(S(=O)(=O)N2[C@H](c3ccc(Cl)cc3)CC(=O)[C@@H]3CN(S(=O)(=O)c4ccccc4C)[C@H](c4ccc(Cl)cc4)C[C@@H]32)cc1,n,x,n,n,n,x,
Cc1cccc(C)c1NC(=S)Nc1ccc(Cl)c(Cl)c1,n,n,n,98,n,97,
